# N370S GC = inhibits or activates N370S mutant glucocerebrosidase | Potency, µM (doses to about 59.4 µM), for inactives: at the highest dose activity change, negative = inhibition, hits mostly inhibitors | hit rate 0.092% among 330,000 | AID 2101 | N370S GC spleen homogenate, 4MU-glucoside fluorescence | P04062;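 further: potency means the concentration at half of the fitted maximal effect; 0% = full enzyme activity and -100% = no enzyme basal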
# GAA spleen mod = inhibits or activates alpha-glucosidase in human spleen homogenate | P10253 | human spleen homogenate, 4-MU-alpha-glucoside fluorescence | Potency, µM (series often up to 79.9 µM), for the others: top-dose activity change, negative = inhibition, usual class: inhibitors | hit rate 0.006% among 240,000 | AID 2112;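 further: potency means the concentration at half of the fitted maximal effect; 0% = enzyme with vehicle and -100% = no enzyme basal signal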
#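 Compounds were titrated against alpha-glucosidase in spleen homogenate at pH 5.0, with 1 mM 4-methylumbelliferyl substrate for 40 min at 37 C. Reactions were quenched with pH 10 NaOH/glycine and fluorescence measured.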
# GLA spleen mod = inhibitors or activators of human alpha-galactosidase in spleen homogenate | P06280 | human spleen homogenate, 4MU-alpha-Gal fluorescence, 40 min | Potency, µM (doses to about 80 µM), without a hit: at the highest dose activity change, negative = inhibition, most hits filed as inhibitors | hit rate 0.008% among 240,000 | AID 2107;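 further: potency means the concentration at half of the fitted maximal effect; 0% = enzyme with vehicle and -100% = no enzyme basal signal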
#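 Spleen homogenate 1 ug + cpd (titration) + 4-MU-alpha-D-galactopyranoside 1 mM; 37C 40 min; 50 mM citrate/phosphate pH 5.0, 0.01% Tween-20; stop pH 10; fluorescence 365/440; AC50 via Hill.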
# GLA inh pH 4.5 = blocks human alpha-galactosidase A at pH 4.5. P06280. purified enzyme, 4-MU-alpha-Gal fluorescence, pH 4.5. activity change, negative = inhibition, % at 105 µM. 230,000 tested, under 10 active. AID 1467;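 further: 0% = full activity with enzyme and -100% = basal without enzyme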
# Target sequence (P06280 whole entry, looked up): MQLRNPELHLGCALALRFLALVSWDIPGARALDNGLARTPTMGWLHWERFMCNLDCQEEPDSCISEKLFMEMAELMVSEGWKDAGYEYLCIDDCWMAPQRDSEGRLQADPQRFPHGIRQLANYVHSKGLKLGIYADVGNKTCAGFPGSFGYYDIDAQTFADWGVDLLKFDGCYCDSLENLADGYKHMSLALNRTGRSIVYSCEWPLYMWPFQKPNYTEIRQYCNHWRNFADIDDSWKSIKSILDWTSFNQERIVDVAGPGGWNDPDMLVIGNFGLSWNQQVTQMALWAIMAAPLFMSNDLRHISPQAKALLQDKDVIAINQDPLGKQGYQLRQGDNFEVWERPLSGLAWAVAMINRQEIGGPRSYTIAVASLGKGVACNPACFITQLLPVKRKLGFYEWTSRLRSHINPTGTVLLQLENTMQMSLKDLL
# GAA glycogen mod = alters human alpha-glucosidase cleavage of glycogen. hit rate 0.38% among 300,000. recombinant GAA, glycogen substrate, Amplex Red glucose oxidase fluorescence. P10253. Potency, µM (top dose mostly 76.4 µM), without a hit: at the top dose activity change, negative = inhibition, most hits filed as inhibitors;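 further: potency means the concentration at half of the fitted maximal effect; 0% = full enzyme reaction and -100% = no-enzyme basal signal; the screen sought inhibitors and activators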
#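 qHTS, 1536-well; enzyme 4 nM final; cpd up to 77 uM; substrate bovine liver glycogen 30 ug; 50 mM citrate/phosphate pH 5.0, 0.01% Tween-20; 37 C, 40 min; Amplex Red detection 45 min RT; Hill fit → AC50.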
# GAA inh = blocks human lysosomal alpha-glucosidase; purified human GAA, 4-MU-alpha-glucoside fluorescence; Potency, µM (series often up to 76.9 µM), for inactives: top-dose activity change, negative = inhibition, most hits filed as inhibitors; hit rate 0.005% among 200,000; AID 1466;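 further: potency means the concentration at half of the fitted maximal effect; plate controls were uninhibited enzyme wells for no effect and no-enzyme background for full effect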
#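 Activity normalized between no-enzyme (basal) and enzyme-only wells. Conditions: 4 nM human enzyme, 400 uM fluorogenic substrate, citrate/phosphate pH 5.0 with Tween-20, 20 min room temperature, compounds up to 77 uM.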
# Active calls of the source: *; ? = inconclusive; . = no result given; [ ] = remark or other dose. Rows were chosen to be rich in hits. Some 0.43% of all compounds tested hit in one or more screens of this group. The call rests on the fitted dose curve; in most records, active means well fitted curve in the direction sought with a large enough effect; inconclusive means small, poorly fitted or top-dose-only effect, or another doubt; inactive means no such curve, though single readings can be large; an effect the other way counts as inactive or inconclusive.
SMILES,N370S GC,GAA spleen mod,GLA spleen mod,GLA inh pH 4.5,GAA glycogen mod,GAA inh
CCOC(=O)c1[nH]c2cc(OC)c(OC)cc2c1N,0%,7%,6%,0,28µM*,-1%
Cc1cc(C)cc(N(CC(=O)Nc2ccc(C)cc2Cl)S(=O)(=O)c2c(C)[nH]c(=O)[nH]c2=O)c1,0.25µM*,.,.,.,12%[76.3 µM],.
COC(=O)C1=C(C)NC(C)=C(C(=O)OCCCN2CCC(c3ccccc3)(c3ccccc3)CC2)C1c1cccc([N+](=O)[O-])c1 (configuration not stated),?,-1%,-8%,.,.,.
O=C(c1cccc2cccc(O)c12)N1CCCCC1,-10%,2%,7%,0,25µM*,5%
Cc1cc(O)c(C(C)C)cc1N=C1CSC(=O)N1,2%,8%,5%,-6,18µM*,5%
CCC1CN(S(=O)(=O)c2ccc3c(c2)NC(=O)CC(=O)N3)c2cc(Cl)ccc2O1 (configuration not stated),1.6µM*,.,.,.,-9%[76.3 µM],.
N#C/C(=C/c1ccc(F)cc1)S(=O)(=O)c1ccccc1,-17%,6%,16%,-4,-5%,.
C#CCOCCOCCOCCNc1nc(N2CCN(C(=O)CCCCCCCCCCNC(=O)[C@H](CCCCN)n3cc(C[C@@H](C)CC)nn3)CC2)nc(N2CCN(C(=O)CCCCCCCCCCNC(=O)[C@@H]([C@H](C)O)n3cc(C)nn3)CC2)n1,11µM*,.,.,.,.,.
COc1ccc(-c2c(C3C4C=CCCC4(C)C(=O)N3Cc3ccccc3)ccc3ccccc23)cc1 (configuration not stated),-2%,13%,0%,.,.,.
Cc1ccc(-c2ccc(NC(=O)C3C4C=CC(C4)C3C(=O)O)cc2)o1 (configuration not stated),.,-3%,0%,-3,40µM*,7%
O=C(CSc1ccc2ccccc2c1)N1CCN(c2ccc(O)cc2)CC1,-22%,-3%,-1%,0,16µM*,.
CCCCn1c(SCC(=O)c2ccc(O)c(O)c2)nc2ccsc2c1=O,-14%,2%,-2%,2,28µM*,-6%
O=C(O)c1ccc(-c2nc(-c3ccc(Cl)c(Cl)c3)cs2)cc1,13%,7%,-4%,-1,6%,2%
S=C(NNC(=S)Nc1ccccc1)Nc1ccccc1,1%,.,.,.,?,.
CC(O)(c1ccc(Cl)cc1)c1ccc(Cl)cc1,-4%,3%,17%,.,.,.
CC(C)CNC(=O)NC1(C(F)(F)F)Oc2ccccc2O1,-11%,3%,-2%,-7,-18%,-3%
O=C1C[C@@H](c2ccccc2Cl)N1S(=O)(=O)c1ccccc1[N+](=O)[O-],-6%,-11%,5%,.,.,.
O=C(N/N=C/c1ccc(O)c(O)c1)NC12CC3CC(CC(C3)C1)C2,22%,.,.,.,10µM*,.
O=S(=O)(Nc1cccc2cccnc12)c1ccc(Br)s1,-5%,4%,1%,.,.,.
C#CCOCCOCCOCCNc1nc(N2CCN(C(=O)CCCCCCCCCCNC(=O)[C@@H](CCC(=O)O)n3cc(CCCCCN)nn3)CC2)nc(N2CCN(C(=O)CCCCCCCCCCNC(=O)[C@H](CO)n3cc(CCCCCN)nn3)CC2)n1,-23%,.,.,.,.,.
Cc1ccc(/C=N/c2sc3c(c2C#N)CCC3)o1,-10%,8%,11%,2,22µM*,7%
Cc1ccc(Cl)cc1N1CCN(S(=O)(=O)c2ccc3[nH]c(=O)ccc3c2)CC1,-7%,.,.,.,0%[76.3 µM],.
CCC(C)NC(=O)CN(c1cc(C)cc(C)c1)S(=O)(=O)c1c(C)[nH]c(=O)[nH]c1=O (configuration not stated),10µM*,-2%,-6%,-10,7%,.
COc1ccc(C2=Nc3ccccc3OC2)cc1,21%,2%,8%,?,25µM*,0%
C=CC1=C2C=C(C3CC3)N(CCCCO)C=C2C(=O)C(C)(OC(=O)c2ccco2)C1=O (configuration not stated),6%[12.8 µM],6%[17.4 µM],6%[17.5 µM],3,.,.
SMILES,N370S GC,GAA spleen mod,GLA spleen mod,GLA inh pH 4.5,GAA glycogen mod,GAA inh
COc1ccc(-c2cc(-c3cc(OC)ccc3O)[nH]n2)cc1,-4%,3%,4%,1,20µM*,0%
N#Cc1c(NC(NC(=O)c2ccco2)C(=O)c2ccccc2)sc2c1CCCC2 (configuration not stated),?,-1%,0%,-10,22µM*,-8%
CCOc1ccc(Cc2n[nH]c(=S)n2N)cc1,0%,-4%,-1%,12,4%,4%
CC#CCN1c2ccccc2[C@]23C[C@@H](C(=O)OC)N(S(=O)(=O)c4ccc(C)cc4)C2=NC(C(=O)OC)=C(C(=O)OC)[C@H]13,9%[12.8 µM],4%[17.4 µM],7%[17.5 µM],6,.,.
CCc1nnc(N/N=C/c2c(C)[nH]c3ccccc23)n1N,6%,0%,6%,4,7.9µM*,8%
O=C(COc1ccc2ccccc2c1)NNC(=O)Cc1ccccc1,-15%,-12%,-8%,-2,9%,-1%
Oc1ccc(-c2nc3ccccn3c2NCc2ccc3c(c2)OCO3)cc1,?,-23%,8%,10,35µM*,9%

# Source: PubChem BioAssay (National Center for Advancing Translational Sciences (NCATS))
